From PubChem BioAssay
The list is not random: actives were taken first. Their share in the collection is about 4.9%.
dFosB act: activators of delta FosB homodimer, primary screen, biochemical, fluorescence polarization, TAMRA-CDK5 oligo, single point; Protein FosB (Mus musculus), P13346; purified delta FosB; percent of positive-control signal above neutral wells; activation, % at 25 µM; hit rate 0.99% among 340,000;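 active = mean activation above about 17%, with every replicate also reaching it, limit read from the data, passing the limit was not always enough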
Target sequence (P13346 whole entry, looked up): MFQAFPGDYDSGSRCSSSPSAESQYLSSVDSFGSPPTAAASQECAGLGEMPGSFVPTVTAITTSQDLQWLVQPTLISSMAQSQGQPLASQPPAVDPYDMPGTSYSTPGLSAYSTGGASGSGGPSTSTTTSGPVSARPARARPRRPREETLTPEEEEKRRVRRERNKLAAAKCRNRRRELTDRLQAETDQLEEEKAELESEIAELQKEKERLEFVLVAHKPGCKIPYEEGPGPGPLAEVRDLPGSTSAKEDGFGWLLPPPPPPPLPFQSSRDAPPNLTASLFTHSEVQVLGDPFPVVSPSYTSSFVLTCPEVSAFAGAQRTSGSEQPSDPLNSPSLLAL
Platelet DG rel: inhibitors of platelet dense granule secretion, primary screen, cell-based, MLPCN, human platelets; human platelet-rich plasma, SFLLRN dense granule ATP release, luminescence; inhibition, %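 (compounds screened at 7.5 µM in platelet-rich plasma)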; hit rate 0.22% among 300,000;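 active = mean replicate score, as percent of positive control, at or above 50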
HSP90 refold inh: HSP90 inhibitors, primary screen, cell lysate, luminescence; hit rate 0.91% among 290,000; inhibition, % at 5.6 µM; Rabbit reticulocyte lysate, luciferase refolding luminescence, 3 h; Heat shock protein HSP 90 (rabbit reticulocyte lysate; luciferase refolding);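 active = inhibition above the screen-wide mean plus 3 SD, computed separately per campaign, cut at about 16% in these data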;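 also: 0% = DMSO wells and 100% = 60 µM geldanamycin wells; inhibitors lower the luminescence because luciferase stays unfolded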
HSF1 activator: HSF-1 activators, primary screen, NIH3T3-HGL cells, MG132 stress, luminescence, single point; activation, % at 9 µM; NIH3T3-HGL HSF-1 luciferase reporter, 8 h; 100% = twice DMSO control signal; hit rate 1.7% among 300,000;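 active = mean replicate activation of at least 50% with a set share of replicates each reaching 50%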;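 also: 0% = median of the neutral control wells and 100% = twice that signal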
HSF1 inh: HSF1 inhibitors in luciferase reporter cells, primary screen, cell-based, NIH3T3, luminescence; AID 2098, 2009; NIH3T3-HGL HSE-luciferase, MG132-induced, luminescence 8 h; active compounds read low; hit rate 0.77% among 300,000; activity change, negative = inhibition, % at 7.5 µM (by protocol);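 active = more than half of replicate wells show activity change below -50%, luminescence cut by over half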;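 also: luciferase reports HSF-1 transcriptional activity via heat shock element; 0% = median of DMSO wells and -100% = zero luminescence signal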
MPTP block: mitochondrial permeability transition pore inhibitors, primary screen, biochemical, isolated mouse mitochondria, absorbance; Ca2+ swelling absorbance, 30 min; inhibition, % at 10 µM; hit rate 1.4% among 360,000; AID 602449, 2012;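 active = inhibition of 50% or more, scaled per plate between neutral and stimulator controls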;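 also: 0% = DMSO wells given calcium and 100% = 1 mM EGTA wells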
Rh123 counter: fluorescence retest of MPTP screen hits in isolated mitochondria, single concentration | shares compounds with MPTP block | membrane potential, Rhodamine 123 fluorescence | inhibition, % at 10 µM | hit rate 78% among 5,000; in the data active = inhibition above about 22%;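 also: 0% = DMSO vehicle and 100% = positive control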
MPTP swell DR: mitochondrial permeability transition pore inhibitors, dose response, biochemical, absorbance, uHTS hits; shares compounds with MPTP block; isolated mitochondria swelling; IC50, µM; hit rate 58% among 780; in the data active = IC50 below about 20 µM
MPTP cs DR: fluorescent counter-screen in isolated mitochondria, dose response, counter-screen for MPTP inhibitor project, biochemical, fluorescence, uHTS hits. shares compounds with MPTP block. isolated mitochondria counterscreen, fluorescence read-out. IC50, µM. hit rate 49% among 780; in the data active = IC50 below about 80 µM
Active calls of the source: *; . = not tested or not shown.

SMILES	dFosB act	Platelet DG rel	HSP90 refold inh	HSF1 activator	HSF1 inh	MPTP block	Rh123 counter	others
O=C(O)c1cccc2c1C(=O)c1cc([N+](=O)[O-])ccc1-2	0.9	.	.	.	.	-0.6	.
CCCC(C)NC(=O)COc1ccc(Sc2ccc(OCC(=O)NC(C)CCC)cc2)cc1 (stereo unspecified)	-3.1	-13.3	-5.0	12.5	-6.0	78.3*	34.0*
Cc1ccc(OCc2nnn(CC(=O)NS(=O)(=O)c3c(C)noc3C)c2-c2ccccc2)cc1	.	.	.	.	.	1.5	.
O=C(CSCc1ccccc1)Nc1ccc(F)c(F)c1	2.7	16.5	0.9	24.7	11.1	71.0*	63.1*
COc1ccc(NS(=O)(=O)c2ccc(O)c(NC(=O)c3ccc(S(=O)(=O)N4CCCCCC4)cc3)c2)cc1	4.0	-9.7	-0.2	-7.1	2.9	65.9*	48.5*
COc1ccc(-c2ccc3oc(-c4ccsc4)cc3c2)cc1	-7.1	-4.7	.	-34.9	-15.4	-0.4	.
CC(=O)c1c(C)[nH]c(C(=O)OCC(=O)Nc2cccc(S(=O)(=O)N3CCCC3)c2)c1C	-9.2	10.5	-1.7	-9.2	-6.8	61.9*	61.1*
CCCCc1ccc(S(=O)(=O)NNC(=S)NCc2ccco2)cc1	-6.7	7.6	0.2	1.1	0.7	83.4*	64.8*
COc1ccccc1C(CNC(=O)C1CCN(C(=O)Nc2ccccc2)CC1)N1CCCC1 (stereo unspecified)	-0.2	.	.	.	.	1.1	.
CC(C)(C)c1nc(N2CCN(C(=O)c3ccco3)CC2)c2nnn(Cc3ccccc3)c2n1	-13.7	6.3	1.3	-76.8	-69.8*	53.9*	68.9*
Cc1nc2ccccc2cc1OCc1ccccc1	-10.0	4.8	4.0	11.1	14.2	92.5*	99.8*
CC(=NNC(=S)Nc1cccc(C)c1)c1ccccn1	-13.1	.	.	.	.	52.0*	61.9*
NC(=O)C1CCN(C(=O)Nc2csc3ccccc23)CC1	.	-2.7	-2.7	17.5	-4.5	3.4	.
O=c1[nH]nc(-c2n[nH]c(=O)o2)o1	-2.7	.	.	.	.	-1.2	.
O=C(O)c1cc(N2C(=O)C3C4C=CC(C4)C3C2=O)ccc1N1CCOCC1 (stereo unspecified)	-1.5	-5.6	-0.9	32.3	8.9	-1.4	.
O=C1Nc2ccc(Br)cc2/C1=C/C(=O)c1ccccc1	-10.5	.	.	.	.	-5.0	.
CC(NC(=O)COc1ccc(Oc2ccccc2)cc1)C(=O)O (stereo unspecified)	3.9	-3.0	0.4	-1.3	-6.8	-0.7	.
O=C(CC1NCCc2ccccc21)Nc1ccc(Oc2ccccc2)cc1 (stereo unspecified)	-7.5	-0.3	5.9	7.7	5.1	91.8*	-17.1	MPTP swell DR=4.65*;MPTP cs DR=35.6*
O=C1NN(c2ccc(F)cc2)C(=O)/C1=C/c1cccs1	-0.4	-4.3	0.2	8.5	-0.2	-1.3	.
Nc1nc2cc3c(cc2cc1C(=O)NCc1ccc(F)cc1)OCO3	.	.	.	.	.	85.9*	95.1*
Cc1ccc(N/C=C/c2onc(C)c2[N+](=O)[O-])cc1	-4.3	15.9	-10.2	10.5	-0.3	8.6	.
COc1ccc(-c2nc3ccc(Br)cn3c2Cc2cccc(Cl)c2)cc1OC	.	.	.	.	.	-0.5	.
O=C(CSC1=NS(=O)(=O)c2cc(Cl)ccc2N1)Nc1cccc(F)c1	4.0	3.6	.	12.1	-4.3	62.4*	55.7*
CCOC(=O)c1cccc(NC(=O)/C=C/c2ccc([N+](=O)[O-])cc2)c1	-0.5	2.2	-4.0	-0.6	-0.3	92.2*	78.2*
Cc1nc2ccccc2cc1OCc1ccc(Cl)cc1	-5.4	-4.1	-1.2	59.1*	37.0	95.6*	104.0*
SMILES	dFosB act	Platelet DG rel	HSP90 refold inh	HSF1 activator	HSF1 inh	MPTP block	Rh123 counter	others
O=C(CSC1=NS(=O)(=O)c2cc(Cl)ccc2N1)c1ccc(Cl)cc1	6.0	5.9	.	-0.3	-0.1	97.9*	88.3*
COc1ccc(C(=O)Nc2ccc(C(=O)c3ccccc3)cc2)cc1	.	15.6	.	11.1	4.9	62.4*	41.0*
CCOc1ccc(NC(=O)NCCCn2c(C)nc3cc(C)c(C)cc32)cc1	5.9	-0.5	3.3	12.2	-3.0	8.6	.
Cc1noc(-c2ccccc2)c1NC(=O)Nc1ccccc1	-2.7	-9.1	-1.7	0.4	1.4	7.8	.
CN(Cc1ccncc1)C(=O)[C@@H]1CCCN1C(=O)[C@@H]1CCCN1	.	.	.	.	.	-0.8	.
COC(=O)Cn1c(O)c(N=NC(=O)CNC(=O)c2ccc3c(c2)OCCO3)c2ccccc21	-15.7	-0.5	-1.4	2.7	-2.8	-0.8	.
Cc1ccc(S(=O)(=O)N2CCCCC2)cc1C(=O)NCCC1=CCCCC1	5.8	6.8	.	-7.4	10.5	1.3	.
CCc1ccc(OCC(O)CN2CCC(CN3C(=O)c4cccc5cccc(c45)C3=O)CC2)cc1 (stereo unspecified)	2.9	-13.4	2.3	2.8	1.9	83.6*	-0.4	MPTP swell DR=4.93*;MPTP cs DR=19.7*
COc1ccc(Cl)cc1C(=O)NC(=S)Nc1nc(C)cc(C)n1	-11.0	-32.2	.	5.3	-9.9	1.0	.
COc1ccc(-c2nc3ccc(C)cn3c2NCc2ccccc2)cc1SC1CCCCC1	-9.3	17.2	.	-3.6	5.7	97.5*	95.5*
COC(=O)c1ccc2nc(-c3ccc(Cl)cc3)c(Cc3cccc(Cl)c3)n2c1	.	.	.	.	.	2.2	.
Cc1ccc(C(C[N+](=O)[O-])c2c(C)[nH]n(-c3ccccc3)c2=O)cc1 (stereo unspecified)	2.9	-21.9	2.4	-22.9	-18.6	1.5	.
CCCCCOc1ccc(C(=O)OCC(=O)Nc2cc(C)on2)cc1	0.8	.	.	.	.	-1.4	.
O=C(NCCN1CCc2ccccc2C1)Nc1ccc([N+](=O)[O-])cc1	8.8	5.2	3.1	7.4	-1.4	93.8*	83.6*
Cc1nc2ccc(NS(=O)(=O)c3ccc4c(c3)OCCO4)cc2s1	-3.8	-11.2	5.9	1.0	3.8	96.3*	97.4*
COc1ccccc1CCNC(=O)CNC(=O)c1ccc2ccccc2c1	-7.9	-20.9	-5.7	14.8	-2.9	1.3	.
